# Bioassay records (PubChem)
# TNFa cytotox: toxic to HUVEC cells under TNF alpha stimulation. HUVEC TNFalpha-stimulated, Hoechst cell count, imaging. cell count reduction, % at 2 µM. 93,000 tested, 0.17% active;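 active means cell count reduction exceeding the screen mean by over 5 SD, scaled to untreated wells per plate, cut at about 78% in these data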;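 further: cells counted after 24 h of TNF alpha exposure following the 1 h pretreatment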
# cytoskel mod: cytoskeleton assembly modification; 91,000 tested, 0.18% active; HUVEC TNFa F-actin phalloidin imaging, high content; inhibition, % at 2 µM;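 active means inhibition above the batch mean plus 3 SD and confirmed as a hit by visual image inspection, cut at about 30% in these data, passing the limit was not always enough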
# E-sel TNF inh: blocks E-selectin expression induced by TNF alpha; HUVEC TNFa-induced E-selectin immunofluorescence, high content; inhibition, % at 2 µM; 120,000 tested, 0.71% active;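 active means inhibition above the batch mean plus 3 SD, and confirmed as a hit on visual image review, cut at about 43% in these data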;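 further: 0% = TNF-stimulated DMSO wells and 100% = unstimulated control wells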
# VCAM1 TNFa inh: reduces TNF alpha induced VCAM1 expression in HUVEC | HUVEC TNFa-induced VCAM-1 immunofluorescence, high-content imaging | inhibition, % at 2 µM | 95,000 tested, 0.48% active | AID 802;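 active means inhibition above the batch mean plus 3 SD, with images confirmed as a hit by eye, cut at about 37% in these data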;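 further: 0% = TNF-stimulated DMSO wells and 100% = unstimulated control wells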
# * = called active by the depositor; x = no result shown. Rows were chosen to be rich in hits. Some 1.1% of all compounds tested hit in one or more screens of this group.
SMILES,TNFa cytotox,cytoskel mod,E-sel TNF inh,VCAM1 TNFa inh
CCOC(=O)Cc1csc(NC(=O)CN2C(=O)c3ccccc3S2(=O)=O)n1,x,x,96*,x
O=C(c1ccco1)N1CCN(S(=O)(=O)c2ccc(S(=O)(=O)NC3CCCCC3)cc2)CC1,-24,8,-3,1
COc1ccc(/C(O)=C2/C(=O)C(=O)N(CCCN(C)C)C2c2cccc(Cl)c2)cc1OC (configuration not stated),x,x,4,x
Cc1ccc(CSc2nc3ccccc3cc2C=O)cc1,56,-31,-16,95*
Cc1ccc(S(=O)(=O)Cc2ccc(C(=O)OCc3ccccc3)cc2)cc1,0,9,4,9
Cc1cnc(NC(=O)c2ccco2)s1,89*,-15,x,6
COc1cc(OC)c(NC(=O)c2ccco2)cc1Cl,-1,-30,100*,4
CCCCNS(=O)(=O)c1ccc(NC(=O)c2c(-c3ccccc3Cl)noc2C)cc1,6,5,-14,-3
Nc1sccc1C(=O)c1ccc(Cl)cc1,-62,30,-2,92*
O=C(CCCCCN1C(=O)c2ccccc2C1=O)Nc1nccs1,69,-4,7,50*
COC(=O)C(CC(C)C)NC(=O)/C=C/c1ccc(Cl)cc1 (configuration not stated),x,x,16,x
CN1CCCCc2c1[nH]c1ccccc1c2=O,-47,19,14,86*
COc1ccc(NC(=S)Nc2cccc(S(=O)(=O)N3CCCCC3)c2)cc1,x,x,-26,x
COc1ccc(C/C(=N\O)c2ccc(OC)cc2)cc1,12,10,3,11
O=C(c1ccc(Br)cc1)c1sc(N2CCOCC2)nc1-c1ccccc1,x,x,-16,x
Cn1c(CNc2ccccc2O)nc2ccccc21,89*,-5,x,59*
O=C(NC1CCCCC1)C(c1cccs1)N(Cc1cccs1)C(=O)c1ccco1 (configuration not stated),-7,43,36,-5
CC(=O)c1c(C)[nH]c(C(=O)Nc2ccccc2N2CCOCC2)c1C,x,x,75*,x
COc1cccc(CNc2ccc(F)c(Cl)c2)c1,6,-2,100*,14
COc1ccc(C)cc1-n1nnnc1SCC(=O)Nc1cc(C)on1,x,x,-40,x
CCOC(=O)C1=C(c2ccccc2)O/C(=C(/C#N)C(F)(F)F)S1,26,-4,-3,56*
CCc1c(C)nc2cc(-c3ccc(OC)c(OC)c3)nn2c1NCC1CC1,-24,14,x,-12
CCC(C)C1C(C#N)=C(N)Oc2n[nH]c(-c3ccccc3)c21 (configuration not stated),29,-11,6,56*
CN1CCC(N(C)C(=S)NC(=O)C23CC4CC(CC(C4)C2)C3)CC1,x,x,79*,x
Cc1ccc(N/N=C/c2ccc(N3CCOCC3)cc2)cc1C,x,26,-6,67*
SMILES,TNFa cytotox,cytoskel mod,E-sel TNF inh,VCAM1 TNFa inh
CC1CC1c1ccc(/C=C(\C#N)C(=O)Nc2ccc(Cl)cc2)o1 (configuration not stated),x,x,64*,x
Cc1cccc(NC(=O)CC2SC(=O)N(c3ccccc3)C2=O)c1 (configuration not stated),78*,-35,2,96*
COc1ccc(N(CC(=O)Nc2ccc3c(c2)OCCO3)S(C)(=O)=O)c(OC)c1,x,x,0,x
O=C(CCN1C(=O)C2C3C=CC(C3)C2C1=O)NCC1CCCO1 (configuration not stated),-50,69*,x,10
COC(=O)N1CC(=O)N(OC)C1c1ccc(Cl)cc1Cl (configuration not stated),17,-59,17,30
COc1ccc(N2CCN(c3ncnc4c3cnn4-c3ccc(C)cc3C)CC2)cc1,-20,-15,12,7
CC(=O)NC1=C(C#N)C(c2ccccc2)c2c(ccc3ccccc23)O1 (configuration not stated),-20,12,x,-10
CCc1ccc(N2CC(C(=O)Nc3cccnc3)CC2=O)cc1 (configuration not stated),-9,-10,63*,3
COc1ccccc1-n1cc(C(=O)NCC(=O)N2CCN(c3ccccc3)CC2)c2ccccc2c1=O,-14,6,x,14
CN(c1ccccc1)S(=O)(=O)c1cccc(C(=O)N2CCN(c3ccccn3)CC2)c1,82*,-29,x,42
Cc1cc(-n2nc(C)cc2C)nc(NS(=O)(=O)c2ccccc2)n1,x,x,58*,x
Cc1ccc(Cn2ncc3c(N4CCN(c5ccc(C)cc5)CC4)ncnc32)cc1,-5,8,x,16
O=C(Cn1ncc2c(=O)oc3ccccc3c21)N1CCc2ccccc2C1,x,x,90*,x
CCOC(=O)C1C(=O)CC(C)(O)C(C(=O)OCC)C1c1ccco1 (configuration not stated),x,x,-17,x
O=C1C2CCCN2C(c2ccccc2)N1c1cccc(Cl)c1 (configuration not stated),5,-13,5,3
Cc1nc2ncnn2c(C)c1CCC(=O)NCc1ccccc1,-26,-15,62*,14
CC(C)(C)C(=O)/C=c1\s/c(=C\c2ccc(-c3ccc([N+](=O)[O-])cc3)o2)c(=O)n1CC(=O)NC(N)=O,x,x,-24,x
CON/C=C(\C=Nc1ccc(Cl)cc1)c1ncc(C(F)(F)F)cc1Cl,-25,-2,0,-2
NC(=O)COC(=O)c1ccccc1OCc1ccccc1Cl,x,x,-18,x
CCN1CCCC1CNC(=O)C1c2cc(OC)c(OC)cc2C(=O)N(C)C1c1cccnc1 (configuration not stated),-37,-6,21,-11
O=C(Cn1ncc(Cl)c(Cl)c1=O)N1CCc2ccccc21,x,x,100*,x
Cc1cccc(OCc2nnc(N)s2)c1C,-17,26,71*,-8
O=C(NC1CCCCC1)C(c1cccs1)N(C(=O)c1ccco1)c1ccc2c(c1)OCCO2 (configuration not stated),8,-28,60*,-20
CC(=O)Nc1ccc(S(=O)(=O)NC2(C(F)(F)F)C(=O)Nc3c2c(=O)[nH]c(=O)n3C)cc1 (configuration not stated),-5,34*,-33,1
CC(Sc1nncs1)C(=O)NCC(=O)Nc1ccc(F)c(F)c1F (configuration not stated),x,x,-34,x
SMILES,TNFa cytotox,cytoskel mod,E-sel TNF inh,VCAM1 TNFa inh
Cc1cc(C)c(/C=N/NC(N)=O)c(C)c1/C=N/NC(N)=O,44,-104,-29,69*
CCc1ccc(C(=O)Cn2ncc(Cl)c(Cl)c2=O)cc1,-13,-8,0,16
CNC(=S)N/N=C(\C)c1ccc(N2CCOCC2)cc1,x,x,3,x
CSc1ccc(/C=N/NC(=O)CN2CCN(Cc3ccc(C)cc3)CC2)cc1,x,x,88*,x
CC(=O)Nc1nc(-c2ccc3c(c2)CCN3S(C)(=O)=O)cs1,x,x,11,x
COc1cccc(CNC(=O)C2CCCN(S(=O)(=O)c3c(C)n[nH]c3C)C2)c1 (configuration not stated),79*,17,x,-18
COc1ccc(N2CCN(C(=O)C(C)(C)Oc3ccc(Cl)cc3)CC2)cc1,78*,-29,x,-22
COC(=O)c1cc2ccsc2n1Cc1nc(-c2cccc(Cl)c2)oc1C,-17,4,82*,-3
O=Cc1cc2ccccc2nc1SCc1ccc(Cl)cc1,34,-41,25,66*
O=C(NCc1ccco1)c1ccc2nc3sc4c(c3c(=O)n2c1)CCCC4,16,-6,x,-4
CC1(C)NC(=O)N(CCCSc2ccc(Cl)cc2)C1=O,x,x,-26,x
CC1CC(=O)NN=C1c1ccc(N(C)C)c([N+](=O)[O-])c1 (configuration not stated),19,-36,-19,35
O=C(CSc1ncnc2nc[nH]c12)Nc1ccccc1C(F)(F)F,-1,14,76*,-5
